# The supplement of paper PMC10849652
# Of roughly 7,900 targets only a part is listed; those with a hit were picked by preference. About 0.6% of all pairs of compound and target were hits.
# Compound: CC1=CC=C(C=C1)SC2=C3C=C(SC3=CN=C2)C(=O)N
# Assay: log2 fold change, soluble protein after heating vs DMSO (PISA); higher = thermal stabilisation; K562 cells, 10 uM, 30 min; active = over 0.2 and 3.5 SD of the protein, either way, in both replicates (recomputed)
# In short: (§1)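 K562 cells at 2×10^6 cells/mL were given 10 μM compound for 30 min. Aliquots then went through 3 min of heating across 48°C-58°C, were pooled, and were extracted in PBS with 0.5% NP-40 at 4°C, and the supernatant after 21,000xg for 90 min was quantified by TMTpro 16plex LC-MS/MS with channel sums equalised. Thermal stability relative to control samples, from duplicates, is given as log2 fold change.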
# Sequence of UniProt Q16254 (Q16254 whole entry, looked up): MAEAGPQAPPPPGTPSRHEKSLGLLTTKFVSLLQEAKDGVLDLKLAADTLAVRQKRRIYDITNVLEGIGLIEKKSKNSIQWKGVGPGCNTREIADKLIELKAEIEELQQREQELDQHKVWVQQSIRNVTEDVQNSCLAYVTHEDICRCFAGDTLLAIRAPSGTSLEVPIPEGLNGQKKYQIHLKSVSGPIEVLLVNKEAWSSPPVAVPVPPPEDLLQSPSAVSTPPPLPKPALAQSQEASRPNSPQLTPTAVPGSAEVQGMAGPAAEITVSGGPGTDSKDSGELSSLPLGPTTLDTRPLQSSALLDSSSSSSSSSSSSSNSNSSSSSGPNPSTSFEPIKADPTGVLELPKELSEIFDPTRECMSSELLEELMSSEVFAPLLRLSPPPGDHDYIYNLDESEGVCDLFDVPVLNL
# Sequence of UniProt Q9H467 (Q9H467 whole entry, looked up): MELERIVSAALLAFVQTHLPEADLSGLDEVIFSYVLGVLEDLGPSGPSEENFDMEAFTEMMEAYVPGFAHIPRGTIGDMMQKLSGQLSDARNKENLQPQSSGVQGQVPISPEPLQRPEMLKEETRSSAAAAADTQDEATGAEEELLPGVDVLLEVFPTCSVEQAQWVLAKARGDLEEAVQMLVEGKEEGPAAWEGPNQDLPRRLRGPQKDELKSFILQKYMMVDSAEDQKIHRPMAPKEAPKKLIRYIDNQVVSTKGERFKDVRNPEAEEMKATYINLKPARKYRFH
# Sequence of UniProt Q96G46 (Q96G46 whole entry, looked up): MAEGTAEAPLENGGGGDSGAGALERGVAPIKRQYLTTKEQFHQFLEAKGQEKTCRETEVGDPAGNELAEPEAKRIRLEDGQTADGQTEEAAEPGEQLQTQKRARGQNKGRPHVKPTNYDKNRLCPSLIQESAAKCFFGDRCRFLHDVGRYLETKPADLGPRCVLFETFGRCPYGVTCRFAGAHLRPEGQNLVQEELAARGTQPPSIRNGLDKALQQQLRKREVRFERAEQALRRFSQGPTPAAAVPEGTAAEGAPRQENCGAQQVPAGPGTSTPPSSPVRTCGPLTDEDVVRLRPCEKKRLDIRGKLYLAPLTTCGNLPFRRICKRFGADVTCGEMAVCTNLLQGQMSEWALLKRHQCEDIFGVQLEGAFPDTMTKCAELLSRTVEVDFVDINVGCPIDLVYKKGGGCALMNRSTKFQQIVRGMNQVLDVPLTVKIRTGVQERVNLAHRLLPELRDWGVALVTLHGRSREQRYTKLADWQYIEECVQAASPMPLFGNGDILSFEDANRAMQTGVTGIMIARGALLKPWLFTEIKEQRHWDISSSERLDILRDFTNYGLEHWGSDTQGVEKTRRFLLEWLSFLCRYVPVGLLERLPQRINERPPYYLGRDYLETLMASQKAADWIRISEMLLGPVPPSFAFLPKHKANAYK
# Sequence of UniProt Q96DA6 (Q96DA6 whole entry, looked up): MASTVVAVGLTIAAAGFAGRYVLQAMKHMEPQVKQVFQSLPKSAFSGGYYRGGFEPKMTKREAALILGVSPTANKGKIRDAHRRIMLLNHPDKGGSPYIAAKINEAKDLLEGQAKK
# Sequence of UniProt Q14689 (Q14689 whole entry, looked up): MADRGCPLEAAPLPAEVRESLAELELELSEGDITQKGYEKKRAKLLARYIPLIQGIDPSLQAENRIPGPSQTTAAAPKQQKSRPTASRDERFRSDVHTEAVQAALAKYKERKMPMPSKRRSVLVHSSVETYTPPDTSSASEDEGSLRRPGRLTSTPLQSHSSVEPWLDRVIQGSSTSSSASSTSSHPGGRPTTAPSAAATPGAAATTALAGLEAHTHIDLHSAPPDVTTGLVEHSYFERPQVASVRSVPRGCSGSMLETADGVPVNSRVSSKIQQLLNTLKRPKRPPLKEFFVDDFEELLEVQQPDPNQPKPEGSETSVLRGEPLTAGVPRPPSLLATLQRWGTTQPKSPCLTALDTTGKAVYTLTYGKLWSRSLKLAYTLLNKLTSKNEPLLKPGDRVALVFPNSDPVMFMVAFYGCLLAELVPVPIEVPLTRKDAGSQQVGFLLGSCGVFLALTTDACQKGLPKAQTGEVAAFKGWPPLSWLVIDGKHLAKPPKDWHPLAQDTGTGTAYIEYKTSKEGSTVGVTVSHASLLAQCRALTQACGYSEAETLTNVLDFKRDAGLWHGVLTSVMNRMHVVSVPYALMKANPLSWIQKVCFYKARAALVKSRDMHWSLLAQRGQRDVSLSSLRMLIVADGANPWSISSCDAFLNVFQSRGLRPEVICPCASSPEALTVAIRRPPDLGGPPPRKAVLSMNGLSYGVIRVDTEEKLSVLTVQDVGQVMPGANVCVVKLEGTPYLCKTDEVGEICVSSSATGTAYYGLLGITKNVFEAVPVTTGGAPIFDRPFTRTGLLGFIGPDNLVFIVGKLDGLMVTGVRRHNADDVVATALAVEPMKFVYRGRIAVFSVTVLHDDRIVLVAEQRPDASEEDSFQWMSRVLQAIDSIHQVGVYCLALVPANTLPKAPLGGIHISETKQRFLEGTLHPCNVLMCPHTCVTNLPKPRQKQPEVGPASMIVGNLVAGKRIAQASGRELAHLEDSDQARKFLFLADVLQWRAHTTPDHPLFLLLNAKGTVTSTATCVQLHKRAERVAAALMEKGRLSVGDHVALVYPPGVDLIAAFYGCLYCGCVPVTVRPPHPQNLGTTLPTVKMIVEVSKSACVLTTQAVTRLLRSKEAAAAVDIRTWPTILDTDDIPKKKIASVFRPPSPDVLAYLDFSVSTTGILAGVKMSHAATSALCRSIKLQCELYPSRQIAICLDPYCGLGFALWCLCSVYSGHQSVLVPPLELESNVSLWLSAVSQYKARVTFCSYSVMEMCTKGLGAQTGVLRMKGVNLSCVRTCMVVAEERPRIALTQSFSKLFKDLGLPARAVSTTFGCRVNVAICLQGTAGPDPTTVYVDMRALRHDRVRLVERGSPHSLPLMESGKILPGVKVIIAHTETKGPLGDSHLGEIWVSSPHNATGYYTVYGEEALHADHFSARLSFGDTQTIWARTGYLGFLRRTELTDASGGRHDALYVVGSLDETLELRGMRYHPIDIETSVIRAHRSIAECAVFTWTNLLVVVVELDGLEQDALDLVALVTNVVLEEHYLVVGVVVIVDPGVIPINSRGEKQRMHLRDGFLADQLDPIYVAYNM
# Sequence of UniProt P09622 (P09622 whole entry, looked up): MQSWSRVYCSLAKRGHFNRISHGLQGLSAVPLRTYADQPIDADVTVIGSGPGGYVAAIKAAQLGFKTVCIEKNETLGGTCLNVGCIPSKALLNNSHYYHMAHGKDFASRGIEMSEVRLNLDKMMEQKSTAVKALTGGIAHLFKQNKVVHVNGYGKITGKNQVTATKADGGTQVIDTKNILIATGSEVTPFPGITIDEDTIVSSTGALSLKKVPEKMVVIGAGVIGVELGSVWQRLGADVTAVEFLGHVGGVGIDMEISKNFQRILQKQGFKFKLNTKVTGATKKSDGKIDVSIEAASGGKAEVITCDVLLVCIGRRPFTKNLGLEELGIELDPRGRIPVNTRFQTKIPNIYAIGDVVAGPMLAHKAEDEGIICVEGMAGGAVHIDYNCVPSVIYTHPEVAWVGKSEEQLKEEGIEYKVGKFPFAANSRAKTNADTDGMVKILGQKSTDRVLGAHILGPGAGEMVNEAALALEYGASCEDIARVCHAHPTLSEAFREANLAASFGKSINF
# Sequence of UniProt Q96EV8 (Q96EV8 whole entry, looked up): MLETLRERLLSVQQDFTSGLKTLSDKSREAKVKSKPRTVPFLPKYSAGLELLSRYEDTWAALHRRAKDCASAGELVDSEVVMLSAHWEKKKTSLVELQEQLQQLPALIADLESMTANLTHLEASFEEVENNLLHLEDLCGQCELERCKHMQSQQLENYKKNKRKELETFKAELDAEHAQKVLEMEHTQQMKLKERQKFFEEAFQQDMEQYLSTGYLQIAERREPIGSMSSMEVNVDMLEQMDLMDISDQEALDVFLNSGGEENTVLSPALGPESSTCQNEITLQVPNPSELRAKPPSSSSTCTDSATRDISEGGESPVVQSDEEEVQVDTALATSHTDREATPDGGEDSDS
# Sequence of UniProt P98082 (P98082 whole entry, looked up): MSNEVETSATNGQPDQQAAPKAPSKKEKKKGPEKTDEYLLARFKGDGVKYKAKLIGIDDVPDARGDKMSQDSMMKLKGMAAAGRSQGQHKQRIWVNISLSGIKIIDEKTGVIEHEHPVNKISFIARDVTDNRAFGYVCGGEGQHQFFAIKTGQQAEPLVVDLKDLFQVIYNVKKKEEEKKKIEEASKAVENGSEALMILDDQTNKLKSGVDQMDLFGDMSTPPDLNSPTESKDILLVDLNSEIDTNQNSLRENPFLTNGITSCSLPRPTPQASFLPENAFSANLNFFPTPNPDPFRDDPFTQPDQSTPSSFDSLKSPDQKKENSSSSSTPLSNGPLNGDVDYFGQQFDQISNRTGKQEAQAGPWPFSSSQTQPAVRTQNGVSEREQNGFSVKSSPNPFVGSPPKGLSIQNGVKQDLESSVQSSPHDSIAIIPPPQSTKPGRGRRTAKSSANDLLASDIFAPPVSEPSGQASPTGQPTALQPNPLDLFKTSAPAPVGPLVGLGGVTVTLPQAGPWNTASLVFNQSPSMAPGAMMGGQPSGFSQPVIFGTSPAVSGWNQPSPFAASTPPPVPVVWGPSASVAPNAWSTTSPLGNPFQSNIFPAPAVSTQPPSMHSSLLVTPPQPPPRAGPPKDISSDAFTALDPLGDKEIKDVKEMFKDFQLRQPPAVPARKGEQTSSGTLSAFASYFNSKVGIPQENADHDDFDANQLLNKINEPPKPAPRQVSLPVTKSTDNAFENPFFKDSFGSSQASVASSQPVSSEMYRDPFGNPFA
# Sequence of UniProt Q14320 (Q14320 whole entry, looked up): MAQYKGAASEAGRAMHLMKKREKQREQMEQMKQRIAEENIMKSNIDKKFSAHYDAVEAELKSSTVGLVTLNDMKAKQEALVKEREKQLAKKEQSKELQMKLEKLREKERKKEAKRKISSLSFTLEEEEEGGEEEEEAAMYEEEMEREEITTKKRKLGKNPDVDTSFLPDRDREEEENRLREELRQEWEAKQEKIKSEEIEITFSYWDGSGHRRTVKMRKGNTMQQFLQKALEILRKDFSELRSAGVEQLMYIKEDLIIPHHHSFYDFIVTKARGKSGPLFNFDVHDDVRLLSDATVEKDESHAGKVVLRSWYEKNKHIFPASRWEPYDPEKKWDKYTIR
row,Target,log2 fold change
1,FAM177A1 isoform 2 (UniProt Q8N128),0.101 (inactive)
2,E2F4 (UniProt Q16254),0.087 (inactive)
3,FAM50A (UniProt Q14320),0.019 (inactive)
4,DIAPH1 (UniProt O60610),0.025 (inactive)
5,DUS3L (UniProt Q96G46),-0.01 (inactive)
6,DLD (UniProt P09622),0.008 (inactive)
7,CUEDC2 (UniProt Q9H467),-0.001 (inactive)
8,DHCR24 (UniProt Q15392),-0.003 (inactive)
9,CTNNB1 (UniProt P35222),0.09 (inactive)
10,DHX36 (UniProt Q9H2U1),-0.034 (inactive)
11,DYNC1I2 isoform 5 (UniProt Q13409),-0.006 (inactive)
12,DTNBP1 (UniProt Q96EV8),0.001 (inactive)
13,DIP2A (UniProt Q14689),-0.007 (inactive)
14,DNAAF2 (UniProt Q9NVR5),-0.046 (inactive)
15,DAB2 (UniProt P98082),-0.03 (inactive)
16,DNAJC19 (UniProt Q96DA6),0.043 (inactive)

# Compound: CC1=NC(=CC=C1)C2=C(N=C(N2)C(C)(C)C)C3=CC4=NC=CN=C4C=C3
# Assay: as above
# In short: as §1
row,Target,log2 fold change
1,ECPAS (UniProt Q5VYK3),0.02 (inactive)
2,FAAP100 (UniProt Q0VG06),0.066 (inactive)
3,DCTN1 isoform 4 (UniProt Q14203),-0.039 (inactive)
4,DMAC1 (UniProt Q96GE9),0.005 (inactive)
5,DBNL isoform 3 (UniProt Q9UJU6),0.113 (inactive)
6,DNAJC24 (UniProt Q6P3W2),0.008 (inactive)
7,EIF4E2 (UniProt O60573),0.089 (inactive)
8,DHPS (UniProt P49366),0.161 (inactive)
9,DBR1 (UniProt Q9UK59),0.049 (inactive)
10,ELOC (UniProt Q15369),0.001 (inactive)
11,EXOC8 (UniProt Q8IYI6),0.016 (inactive)
12,EEF1D isoform 2 (UniProt P29692),-0.003 (inactive)
13,DHRS7B (UniProt Q6IAN0),-0.001 (inactive)
14,ERCC2 (UniProt P18074),-0.038 (inactive)
15,EIF2S3 (UniProt P41091),-0.032 (inactive)
16,CYP51A1 (UniProt Q16850),-0.133 (inactive)
17,FAM114A2 (UniProt Q9NRY5),0.022 (inactive)
18,CUTA isoform 2 (UniProt O60888),0.044 (inactive)
19,EEF1B2 (UniProt P24534),0.031 (inactive)
20,DCTPP1 (UniProt Q9H773),0.008 (inactive)

row,Target,log2 fold change
1,"EED, A0A5F9ZI63",-0.019 (inactive)
2,DTWD1 (UniProt Q8N5C7),0.081 (inactive)
3,EEF1A1 (UniProt P68104),0.052 (inactive)
4,FAM177A1 isoform 2 (UniProt Q8N128),0.039 (inactive)
5,E2F4 (UniProt Q16254),0.079 (inactive)
6,FAM50A (UniProt Q14320),0.057 (inactive)
7,DIAPH1 (UniProt O60610),-0.049 (inactive)
8,DUS3L (UniProt Q96G46),0.017 (inactive)
9,DLD (UniProt P09622),0.013 (inactive)
10,CUEDC2 (UniProt Q9H467),-0.153 (inactive)
11,DHCR24 (UniProt Q15392),-0.043 (inactive)
12,CTNNB1 (UniProt P35222),-0.028 (inactive)
13,DHX36 (UniProt Q9H2U1),-0.033 (inactive)
14,DYNC1I2 isoform 5 (UniProt Q13409),0.028 (inactive)
15,DTNBP1 (UniProt Q96EV8),0.055 (inactive)
16,DIP2A (UniProt Q14689),0.07 (inactive)
17,DNAAF2 (UniProt Q9NVR5),-0.038 (inactive)
18,DAB2 (UniProt P98082),-0.046 (inactive)
19,DNAJC19 (UniProt Q96DA6),0.069 (inactive)

# Compound: CCCCN(Cc1ccc(C(=O)NO)cc1)C(=O)Nc1ccccc1 [Nexturastat A]
# Assay: as above
# In short: as §1
row,Target,log2 fold change
1,ECPAS (UniProt Q5VYK3),0.049 (inactive)
2,FAAP100 (UniProt Q0VG06),-0.327 (active)
3,DCTN1 isoform 4 (UniProt Q14203),0.116 (inactive)
4,DMAC1 (UniProt Q96GE9),-0.071 (inactive)
5,DBNL isoform 3 (UniProt Q9UJU6),-0.082 (inactive)
6,DNAJC24 (UniProt Q6P3W2),-0.208 (inactive)
7,EIF4E2 (UniProt O60573),0.097 (inactive)
8,DHPS (UniProt P49366),-0.079 (inactive)
9,DBR1 (UniProt Q9UK59),-0.007 (inactive)
10,ELOC (UniProt Q15369),-0.027 (inactive)
11,EXOC8 (UniProt Q8IYI6),-0.087 (inactive)
12,EEF1D isoform 2 (UniProt P29692),0.029 (inactive)
13,DHRS7B (UniProt Q6IAN0),0.003 (inactive)
14,ERCC2 (UniProt P18074),0.035 (inactive)
15,EIF2S3 (UniProt P41091),0.102 (inactive)
16,CYP51A1 (UniProt Q16850),0.024 (inactive)
17,FAM114A2 (UniProt Q9NRY5),-0.053 (inactive)
18,CUTA isoform 2 (UniProt O60888),0.169 (inactive)
19,EEF1B2 (UniProt P24534),0.031 (inactive)
20,DCTPP1 (UniProt Q9H773),0.067 (inactive)

row,Target,log2 fold change
1,"EED, A0A5F9ZI63",0.013 (inactive)
2,DTWD1 (UniProt Q8N5C7),-0.072 (inactive)
3,EEF1A1 (UniProt P68104),0.086 (inactive)
4,FAM177A1 isoform 2 (UniProt Q8N128),-0.064 (inactive)
5,E2F4 (UniProt Q16254),0.034 (inactive)
6,FAM50A (UniProt Q14320),-0.069 (inactive)
7,DIAPH1 (UniProt O60610),0.19 (inactive)
8,DUS3L (UniProt Q96G46),-0.023 (inactive)
9,DLD (UniProt P09622),-0.058 (inactive)
10,CUEDC2 (UniProt Q9H467),-0.019 (inactive)
11,DHCR24 (UniProt Q15392),0.004 (inactive)
12,CTNNB1 (UniProt P35222),0.172 (inactive)
13,DHX36 (UniProt Q9H2U1),0.111 (inactive)
14,DYNC1I2 isoform 5 (UniProt Q13409),0.043 (inactive)
15,DTNBP1 (UniProt Q96EV8),-0.022 (inactive)
16,DIP2A (UniProt Q14689),-0.119 (inactive)
17,DNAAF2 (UniProt Q9NVR5),-0.034 (inactive)
18,DAB2 (UniProt P98082),0.058 (inactive)
19,DNAJC19 (UniProt Q96DA6),-0.121 (inactive)
